The values that follow come from PubChem BioAssay (NCATS).

Values joined by “and” are separate entries in the source; they are usually repeats but may differ in a detail not shown here. Equal entries are not always repeated. Results filed as inconclusive are left out. Values without a mark were called inactive. Active and inactive are the calls of the source. Calls come from the whole dose curve; as a rule, active = well fitted inhibition curve with a large enough effect; inconclusive = small, poorly fitted or top-dose-only effect; inactive = flat fitted curve, though single readings scatter.

The test system of one experiment is PC49. Nature of the experiment: qHTS profiling for inhibitors of Plasmodium falciparum proliferation (AID 504749). As to conditions: P. falciparum in erythrocytes, SYBR Green DNA, 72 h; series mostly up to 28.7 µM. The method, boiled down:
(§1)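 Quantitative HTS: compounds pinned into medium, infected erythrocytes added (0.3% parasitemia, 2.5% hematocrit), 72 h culture at 37 C under 5% CO2. Saponin/Triton lysis with SYBR Green I, overnight RT, then fluorescence read.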

The subject of a further experiment is SC27B. The description is as above. Particulars: P. falciparum in erythrocytes, SYBR Green DNA, 72 h; series mostly up to 28.7 µM. The method, boiled down:
as §1

In the next experiment the test system is TAB113. Described as above. Particulars: P. falciparum in erythrocytes, SYBR Green DNA, 72 h; series mostly up to 28.7 µM. The method, boiled down: as §1
Another experiment relates to TAB165. The experiment is described as above. As to conditions: P. falciparum in erythrocytes, SYBR Green DNA, 72 h; series mostly up to 28.7 µM. The method, boiled down:
as §1

For the next experiment, the system named is W2. The experiment is described as above. As to conditions: P. falciparum in erythrocytes, SYBR Green DNA, 72 h; series mostly up to 28.7 µM. In short, it runs like this:
as §1

Another experiment relates to HEK293. Nature of the experiment: Cytotoxic Profiling of Annotated Libraries Using Quantitative High-Throughput Screening (AID 1296008). For max response: % is set by controls: 0 for no effect and ±100 for the full control effect. Particulars: Five cell lines viability, CellTiter-Glo ATP luminescence, 48-72 h; max response: stronger effect = lower value. In short, it runs like this: (§2)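 Compounds were pin-transferred onto cells and incubated 48 or 72 hr at 37 degree Celsius, 95% humidity. CellTiter-Glo was added, plates sat 10 min at room temperature, then ATP-coupled luminescence was imaged as the viability read-out.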

The test system of experiment [1] is HaCat. The description is as above. As to conditions: Five cell lines viability, CellTiter-Glo ATP luminescence, 48-72 h; max response: stronger effect = lower value. In short, it runs like this: as §2
On the technique in general: In ATP-based viability assays light output follows the ATP content of the culture.

The next experiment has as its system KB-3-1. Described as above. As to conditions: Five cell lines viability, CellTiter-Glo ATP luminescence, 48-72 h; max response: stronger effect = lower value. In short, it runs like this:
as §2

In experiment [2] the test system is NIH3T3. The experiment is described as above. Particulars: Five cell lines viability, CellTiter-Glo ATP luminescence, 48-72 h; max response: stronger effect = lower value. The method, boiled down:
as §2

The next experiment deals with MCC-13. Briefly: qHTS assay to identify novel small-molecules to repurpose for Merkel cell carcinoma treatment (AID 1296009). Particulars: MCC and control cell lines, CellTiter-Glo viability, 72 h; series mostly up to 46 µM. In short, it runs like this:
(§3)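 Viability readout: ATP luminescence (CellTiter-Glo) after 72 hr drug exposure at 37 degree celsius. Dose-response format was 8 points for NPC and 11 points for MIPE; data normalized to in-plate controls.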

In another experiment the test system is MCC-26. The description is as above. Particulars: MCC and control cell lines, CellTiter-Glo viability, 72 h; series mostly up to 46 µM. The method, boiled down: as §3
The subject of a further experiment is WaGa. The experiment is described as above. As to conditions: MCC and control cell lines, CellTiter-Glo viability, 72 h; series mostly up to 46 µM. The method, boiled down: as §3
The next experiment concerns CRL-7250. Nature of the experiment: Cytotoxic Profiling of Annotated Libraries Using Quantitative High-Throughput Screening (AID 1296008). For max response: % is set by controls: 0 for no effect and ±100 for the full control effect. As to conditions: Five cell lines viability, CellTiter-Glo ATP luminescence, 48-72 h; max response: stronger effect = lower value. In short, it runs like this:
as §2

For another experiment, the system named is MKL-1. Nature of the experiment: qHTS assay to identify novel small-molecules to repurpose for Merkel cell carcinoma treatment (AID 1296009). As to conditions: MCC and control cell lines, CellTiter-Glo viability, 72 h; series mostly up to 46 µM. In short, it runs like this: as §3
(qHTS replaces the single test concentration by a dilution series.)

The next experiment deals with MKL-2. The description is as above. Particulars: MCC and control cell lines, CellTiter-Glo viability, 72 h; series mostly up to 46 µM. In short, it runs like this:
as §3

The test system of experiment [3] is NIH3T3. Described as above. As to conditions: MCC and control cell lines, CellTiter-Glo viability, 72 h; at 44.8 µM (top of the series) unless noted. In short, it runs like this: as §3
The next experiment deals with UISO. The description is as above. As to conditions: MCC and control cell lines, CellTiter-Glo viability, 72 h; series mostly up to 46 µM. In short, it runs like this: as §3
Experiment [4] has as its system HACAT. The experiment is described as above. Particulars: MCC and control cell lines, CellTiter-Glo viability, 72 h; at 44.8 µM (top of the series) unless noted. The method, boiled down:
as §3

The next experiment has as its system TAB109. Nature of the experiment: qHTS profiling for inhibitors of Plasmodium falciparum proliferation (AID 504749). Particulars: P. falciparum in erythrocytes, SYBR Green DNA, 72 h; series mostly up to 28.7 µM. The method, boiled down: as §1
The test system of the next experiment is HEK293T. Nature of the experiment: qHTS assay to identify novel small-molecules to repurpose for Merkel cell carcinoma treatment (AID 1296009). As to conditions: MCC and control cell lines, CellTiter-Glo viability, 72 h; at 44.8 µM (top of the series) unless noted. The method, boiled down: as §3
Note: nearly all actives have a fitted effect of over 60% in size.
Potency is the fitted concentration of half-maximal effect.

`CNC(=O)c1cc(Oc2ccc(NC(=O)Nc3ccc(Cl)c(C(F)(F)F)c3)cc2)ccn1`: the Potency with PC49 was 8.91 µM (active); with SC27B, 5.01 µM (active); in the experiment with TAB113, 11.2 µM (active); in the experiment with TAB165 it was 5.62 µM (active); in the experiment with W2, 15.1 µM (active); in the experiment on HEK293, 7.43 µM (active) and 5.8 µM (active). Moreover, the Potency is 14.8 µM (active) and 6.51 µM (active) in the experiment on KB-3-1; 23.5 µM (active) in the experiment with NIH3T3 [2]; 23.7 µM (active) in the experiment with WaGa. In the experiment on HaCat [1], the max response is -11.7% and -12.9%. Besides, the Potency entry with MCC-13 and in the experiment with MCC-26 was “inactive” throughout.
Take `CC1=C(C(=O)O)N2C(=O)[C@@H](NC(=O)C(N)c3ccccc3)[C@H]2SC1` (some centres not stated): the max response is -9.32% with CRL-7250 and 3% in the experiment on HaCat [1]. The result with KB-3-1, with NIH3T3 [2] and in the experiment with NIH3T3 [3] was inactive. The Potency result in the experiment on MCC-13, in the experiment with MCC-26, in the experiment on MKL-1, in the experiment on MKL-2, with UISO and in the experiment with WaGa was “inactive” throughout.
With `COc1cc2nc(N3CCCN(C)CC3)nc(NC3CCN(Cc4ccccc4)CC3)c2cc1OC`, the Potency in the experiment with CRL-7250 is 9.35 µM (active); in the experiment on MKL-1, 2.96 µM (active); in the experiment on MKL-2 it was 1.32 µM (active); in the experiment on UISO, 14.8 µM (active).
Take `CCN(CC)CC#CCOC(=O)C(O)(c1ccccc1)C1CCCCC1` (configuration not stated): the call in the experiment with CRL-7250, in the experiment with HaCat [1], with NIH3T3 [2], with HACAT [4] and in the experiment with NIH3T3 [3] was inactive. In addition, in the experiment on KB-3-1, the max response is 11.1% and 9.45%. Also, the Potency entry in the experiment with MCC-13, with MKL-1, in the experiment on MKL-2, in the experiment with UISO and in the experiment on WaGa was “inactive” in each case.
On to `COC(=O)Nc1nc2ccc(Sc3ccccc3)cc2[nH]1`, for which the Potency result with PC49, in the experiment with SC27B, in the experiment with TAB109, in the experiment with TAB113, in the experiment on TAB165 and in the experiment on W2 was “inactive” in each case. The Potency is 2.37 µM (active) with CRL-7250, 1.66 µM (active) in the experiment on KB-3-1, 0.668 µM (active) with NIH3T3 [2] and 3.32 µM (active) in the experiment with MKL-2. The max response with HaCat [1] is -7.21%.
For the molecule `NC(=O)c1cccnc1`, the Potency entry in the experiment with PC49, with SC27B, in the experiment with TAB109, in the experiment on TAB113, with TAB165 and with W2 was “inactive” throughout. Moreover, the Potency entry in the experiment with MCC-13, in the experiment on MCC-26, in the experiment with MKL-1, with MKL-2, in the experiment with UISO and in the experiment on WaGa was “inactive” throughout. Also, the molecule was classed as inactive in the experiment on HACAT [4] and in the experiment on HEK293T.
Take `Nc1[nH]c(=O)ncc1F`: the Potency entry in the experiment with PC49, in the experiment with SC27B, in the experiment on TAB109, in the experiment on TAB113, in the experiment with TAB165 and with W2 was “inactive” in each case.
Regarding `CC(=O)[C@H]1CC[C@H]2[C@@H]3CCC4=CC(=O)CC[C@]4(C)[C@H]3CC[C@]12C`, in the experiment on HEK293, the Potency was 16.6 µM (active). Besides, the max response in the experiment on NIH3T3 [2] was -0.969%. In addition, the Potency result in the experiment on MCC-13, in the experiment on MCC-26 and in the experiment on MKL-1 was “inactive” in each case.
Turning to `Cc1nnc(NS(=O)(=O)c2ccc(N)cc2)s1`, the Potency entry in the experiment with PC49, in the experiment with SC27B, in the experiment with TAB109, in the experiment with TAB113, in the experiment on TAB165 and in the experiment with W2 was “inactive” each time.
With `Cc1ccc(S(=O)(=O)N[C@@H](Cc2ccccc2)C(=O)CCl)cc1`, the max response with CRL-7250 is -1.25%; with KB-3-1 it was 6.1%. Further, the molecule was called inactive in the experiment with HaCat [1], in the experiment with NIH3T3 [2], with HACAT [4] and with NIH3T3 [3]. For the same molecule, the Potency result in the experiment on MCC-13 was “inactive”.
In the case of `CCOC(=O)[C@H](CCc1ccccc1)N[C@H]1CCc2ccccc2N(CC(=O)O)C1=O`, the max response is -7.52% with CRL-7250 and 4.39% with KB-3-1. Also, the result in the experiment on HaCat [1] and in the experiment with HACAT [4] was inactive. Moreover, the Potency entry with MCC-13, with MCC-26, with MKL-1, with UISO and in the experiment on WaGa was “inactive” in each case.
Turning to `CN1CCN(c2c(F)cc3c(=O)c(C(=O)O)cn(CCF)c3c2F)CC1`, the Potency result in the experiment with PC49, with SC27B, in the experiment on TAB109, in the experiment on TAB113, in the experiment with TAB165 and with W2 was “inactive” each time.
